Here are results for 28 molecules from PubChem BioAssay (NCATS).

Results filed as inconclusive are left out. Entries that show only a call come without a potency. A number with no mark means an inactive call. Activity calls are given as the source filed them. Unless noted, calls come from the whole dose curve; as a rule, active = well fitted curve in the direction sought with a large enough effect; inconclusive = small, poorly fitted or top-dose-only effect, or another doubt; inactive = no such curve, though single readings can be large; an effect the other way counts as inactive or inconclusive.

Assay [1] deals with Calcium and integrin-binding protein 1 (Homo sapiens) (UniProt Q99828). The experiment in a line: Primary qHTS for Identification of Calcium Integrin Binding Protein 1 (CIB1) Competitor (AID 1508620).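 Note: GST tagged CIB1 binding a fluorescein labelled alphaIIb integrin peptide tracer; top concentration of the series differs between compounds.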 The essentials:
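Fluorescence polarization competition: CIB1-GST (1 uM final) preincubated with compound 15 min at room temperature, then FITC-labeled alphaIIb peptide (100 nM final) added for another 15 min. Polarization read at Ex 480/Em 540.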
(Quantitative high-throughput screening tests each substance at several concentrations.)

Assay [2] concerns the target Cytochrome P450 2D6 (Homo sapiens) (UniProt P10635). The experiment in a line: Cytochrome P450 family 2 subfamily D member 6 (CYP2D6) small molecule antagonists: luciferase biochemical (cell-free) qHTS assay (AID 1645840; active = well fitted curve in the direction sought with a large enough effect in the repeat runs; an effect the other way counts as inactive or inconclusive; note: nearly all actives have a fitted effect of over 55% in size; note: potency is the fitted concentration of half-maximal effect; for activity change, negative = inhibition: series mostly up to about 57 µM). The essentials:
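P450-Glo luminescent screen: recombinant CYP2D6 enzyme–proluciferin substrate mix preincubated with compound 10 min at room temperature, then NADPH regeneration added for 1 h at room temperature. Detection reagent added for 20 min; luciferin light read as relative luminescence units.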

Assay [3] can be described thus: Primary qHTS for small molecule stabilizers of the endoplasmic reticulum resident proteome: Secreted ER Calcium Modulated Protein (SERCaMP) assay (AID 1508630). The method in brief: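 GLuc-SERCaMP-expressing SH-SY5Y cells, pretreated 16 h with compound, are challenged with thapsigargin to empty ER calcium stores; after 4 h, coelenterazine is added directly to the medium and luminescence is imaged.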

Cytochrome P450 2D6 (Homo sapiens), sequence (P10635 whole entry, looked up): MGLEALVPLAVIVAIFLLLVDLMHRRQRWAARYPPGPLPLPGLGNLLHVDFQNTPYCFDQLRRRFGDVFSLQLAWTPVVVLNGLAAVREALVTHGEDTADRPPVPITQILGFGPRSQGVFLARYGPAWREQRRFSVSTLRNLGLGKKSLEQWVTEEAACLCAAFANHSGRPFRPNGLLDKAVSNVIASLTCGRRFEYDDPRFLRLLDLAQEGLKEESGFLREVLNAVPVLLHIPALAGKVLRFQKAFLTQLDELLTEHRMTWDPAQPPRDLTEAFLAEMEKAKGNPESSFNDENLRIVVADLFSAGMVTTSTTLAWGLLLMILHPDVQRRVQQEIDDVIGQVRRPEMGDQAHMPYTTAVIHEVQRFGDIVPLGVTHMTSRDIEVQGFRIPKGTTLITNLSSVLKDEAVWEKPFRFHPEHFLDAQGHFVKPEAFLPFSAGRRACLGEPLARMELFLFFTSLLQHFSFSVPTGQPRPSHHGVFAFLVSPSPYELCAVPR
Calcium and integrin-binding protein 1 (Homo sapiens), sequence (Q99828 whole entry, looked up): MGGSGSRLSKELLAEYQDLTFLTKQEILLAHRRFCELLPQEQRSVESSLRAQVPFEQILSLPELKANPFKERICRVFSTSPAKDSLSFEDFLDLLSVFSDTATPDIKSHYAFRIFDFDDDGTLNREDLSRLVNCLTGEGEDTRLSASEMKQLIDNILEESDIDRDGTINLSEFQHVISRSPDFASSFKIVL

Consider `CC(C)(C)[C@H](NC(=O)c1ccc(N)c(Cl)c1)C(=O)N1CCC[C@H]1C(=O)N[C@H](C#N)CC(=O)O`, for which, in assay [1], the Potency result was “inactive”. Same read-out and setting: next, `CC1(C)CC[C@]2(C(=O)O)CC[C@]3(C)C(=CCC4[C@@]5(C)C[C@@H](O)[C@H](O)[C@@](C)(CO)C5CC[C@]43C)[C@@H]2[C@@H]1O` (stereo partly specified): “inactive”.

`COc1c(C(O)CC(C)C)ccc2c1C(=O)OCc1cc(C)cc(O)c1O2` (stereo unspecified): the Potency result in assay [1] is “inactive”. As for `CN[C@@H]1[C@H](O[C@H]2[C@H](O[C@@H]3[C@@H](O)[C@H](O)[C@@H](N=C(N)N)[C@H](O)[C@H]3N=C(N)N)O[C@@H](C)[C@]2(O)CO)O[C@@H](CO)[C@H](O)[C@H]1O`, the Potency entry in assay [1] was “inactive”. Regarding `C=C1/C(=C/C=C2\CCC[C@]3(C)[C@@H]([C@@H](C)OCCC(O)(CC)CC)CC[C@@H]23)C[C@@H](O)C[C@@H]1O`, the Potency entry in assay [1] is “inactive”. In the case of `COC1CC(O[C@H]2CC[C@]3(C)C4CC[C@@]5(C)C(=O)[C@]4(CC[C@@H]3C2)CC[C@@H]5C2=CC(=O)OC2)OC(C)C1OC1OC(COC2OC(CO)C(O)C(O)C2O)C(O)C(O)C1O` (stereo partly specified), the Potency entry in assay [1] is “inactive”.

For `C=CCc1ccc(OC(C)Cc2ccc(OC)c(OC)c2)c(OC)c1` (stereo unspecified), the Potency entry in assay [1] is “inactive”. As for `CCOc1ccc(CCNC(=O)c2cc3sc(Cl)cc3n2C)cc1OCC`, the Potency result in assay [1] and in assay [2] was “inactive” throughout. For the molecule `CN1CC2CN(c3ccc4oc5ccccc5c(=O)c4c3)CC2C1` (stereo unspecified), the Potency entry in assay [1] is “inactive”. Consider `Cc1cc(NC(=O)c2cccc(NC(=O)/C=C/CN(C)C)c2)ccc1Nc1nccc(-c2cccnc2)n1`, for which the Potency entry in assay [1] was “inactive”. The Potency in assay [2] is 10.7 µM (active). In the case of `COC(=O)c1sccc1S(=O)(=O)Nc1ccc(Nc2ccccc2)cc1OC`, the Potency result in assay [1] was “inactive”.

For `Fc1ccc(N2CCN(CCC3OCCc4ccccc43)CC2)cc1` (stereo unspecified), the Potency result in assay [1] was “inactive”. Also, the Potency in assay [2] was 1.9 µM (active). Turning to `O=C(NCC(=O)N1CCCC1)Nc1ccc2cnccc2c1`, the Potency result in assay [1] was “inactive”. The Potency in assay [2] was 12 µM (active). With `CC(C)n1c(=O)c(C(=O)NC2CC3CCC(C2)N3C[C@@H](O)CN(C)S(C)(=O)=O)cc2ccccc21` (stereo partly specified), the Potency result in assay [1] is “inactive”.

Turning to `O=C(NCCCNc1nc(Nc2cccc(CN3CCOCC3)c2)ncc1C1CC1)C1CCC1`, the Potency entry in assay [1] is “inactive”. The Potency in assay [2] was 6.01 µM (active). On to `C/C=C(/C)C(=O)OC1CC(C)(C)CC2C3=CCC4C5(C)CCC(O[C@@H]6O[C@H](C(=O)O)[C@@H](O)[C@H](O)[C@H]6O[C@@H]6O[C@H](CO)[C@H](O)[C@H](O[C@@H]7OC[C@H](O)[C@H](O)[C@H]7O[C@@H]7O[C@H](CO)[C@@H](O)[C@H](O)[C@H]7O)[C@H]6O)C(C)(C)C5CCC4(C)C3(C)C(O)C(O)C12CO` (stereo partly specified), for which the activity change, negative = inhibition in assay [1] is -2.71% [at 12.4 µM]. `COc1ccc2c(c1)C(C(=O)N(Cc1ccc(N(C)C)cc1)c1ccc(C(C)C)cc1)CCC2` (stereo unspecified): the Potency entry in assay [1] and in assay [2] was “inactive” each time.

As for `COc1ccccc1-c1ccc(-c2cn(C(=O)N3CCCCC3Cc3ccccc3)nn2)cc1` (stereo unspecified), the Potency result in assay [1] and in assay [2] was “inactive” in each case. With `COc1cc(C[C@H]2C(=O)OC[C@@H]2Cc2ccc(OC)c(OC)c2)ccc1O`, the Potency result in assay [1] is “inactive”. For the same molecule, the outcome in assay [3] was inactive.

Take `COc1ccc2[nH]c(=O)c3c(c2c1)OC(C)(C)C=C3`: the Potency result in assay [1] is “inactive”. Also, the outcome in assay [3] was inactive.

Turning to `C=CC(=O)Nc1cccc(Nc2nc(Nc3ccc(NC4CN(CCF)C4)cc3OC)ncc2C(F)(F)F)c1`, in assay [1], the Potency entry is “inactive”. For the same molecule, in assay [2], the Potency is 13.5 µM (active).

For the molecule `CC(=O)O[C@@H]1[C@@H](O)[C@H](O[C@@H]2[C@@H](O)[C@@H](O)[C@H](O[C@H]3[C@H](O[C@H]4[C@H](O[C@H]5CC[C@@]6(C)C(CC[C@]7(C)C6CC=C6[C@@H]8CC(C)(C)CC[C@]8(C(=O)O)CC[C@]67C)[C@]5(C)CO)O[C@H](CO)[C@@H](O)[C@@H]4O)OC[C@@H](O)[C@@H]3O)O[C@H]2C)OC[C@H]1O` (stereo partly specified), the Potency result in assay [1] is “inactive”.

Regarding `COc1c(C)cc(NC(=O)c2nn(Cc3ccc(F)cc3)c3c2CN(C(=O)c2ccc[nH]2)C[C@]3(C)C(N)=O)cc1C`, in assay [1], the Potency entry is “inactive”. On to `COc1c2c(nc3occc13)C(CC=C(C)C)(OC)C(O)CC2` (stereo unspecified), for which, in assay [1], the Potency result is “inactive”. As for `Cn1nc(-c2ccc(C(F)(F)F)cc2)nc2c(=O)n(C)c(=O)nc1-2`, the Potency result in assay [1] is “inactive”. In addition, the Potency in assay [2] is 0.239 µM (active). On to `COc1ccc(Sc2ccc(NC(=O)c3ccccc3Cl)cc2C#N)cc1`, for which the Potency result in assay [1] and in assay [2] was “inactive” throughout. In the case of `N#Cc1cnc2c(Cl)cc(NCc3cn(CCN4CCCCCC4)nn3)cc2c1Nc1ccc(F)c(Cl)c1`, the Potency result in assay [1] was “inactive”. For the same molecule, the Potency in assay [2] is 0.849 µM (active). For the molecule `C[C@@H]1O[C@@H](O[C@H]2[C@H](OC(=O)[C@]34CCC(C)(C)C[C@H]3C3=CCC5[C@@]6(C)C[C@H](O)[C@H](O[C@@H]7O[C@H](C(=O)O)[C@@H](O)[C@H](O)[C@H]7O)[C@@](C)(CO)C6[C@H](O)C[C@@]5(C)[C@]3(C)C[C@H]4O)O[C@@H](CO)[C@@H]2O)[C@H](O)[C@H](O)[C@H]1O[C@@H]1OC[C@@H](O)[C@H](O[C@H]2OC[C@](O)(CO)[C@H]2O)[C@H]1O` (stereo partly specified), the activity change, negative = inhibition in assay [1] was 1.16% [at 12.4 µM].
